Inconclusive results are not listed. Active and inactive are the calls of the source. Calls follow the shape of the dose curve; as a rule, active = well fitted curve in the direction sought with a large enough effect; inconclusive = small, poorly fitted or top-dose-only effect, or another doubt; inactive = no such curve, though single readings can be large; an effect the other way counts as inactive or inconclusive.
How the values were obtained:
[1] = Cell Viability - N2a (AID 540); conditions: N2a mouse neuroblastoma cell viability; activity change, negative = cytotoxicity: at 92.2 µM (top of the series);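 also: cells exposed to compound for 40 h at 37 °C; plate controls were DMSO alone for no effect and tamoxifen control for full effect; nearly all actives have a fitted effect of over 45% in size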
Summary of the method: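 First, 1500 N2a cells per well incubate 5 hr at 37 °C; next, compounds are added and incubated 40 hr at 37 °C; finally CellTiter-Glo is added and luminescence read after 20 min, with AC50 derived by Hill modeling.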

[2] = Cell Viability - Renal Proximal Tubule (AID 545);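 also: cells exposed to compound for 40 hours; nearly all actives have a fitted effect of over 40% in size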
Summary of the method: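 Primary rat renal proximal tubule cells (1000/well) were treated with compounds for 40 hr at 37 °C in complete medium. Intracellular ATP was measured by CellTiter-Glo luminescence, and AC50 values came from Hill-equation fits of concentration-response data.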

[3] = Cellular Toxicity (caspase-3) Jurkat (AID 655); conditions: Jurkat caspase-3 activation, luminescence; caspase-3 activation: at 92.2 µM (top of the series), DMSO = 0%, tamoxifen = 100%;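 also: cells exposed to compound for 16 h at 37 °C before reading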
Summary of the method: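 Jurkat cells (5000/well) in complete medium were treated with compounds for 16 hr at 37 °C, then Caspase-Glo 3/7 luminescence was read after 20 min at room temperature. Data normalized to DMSO (basal) and 100 uM tamoxifen (100%); AC50 from Hill fit.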

[4] = Cellular Toxicity (caspase-3) NIH 3T3 (AID 666);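 also: caspase signal read after 16 h compound exposure; 0% = DMSO basal and 100% = 100 µM tamoxifen stimulation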
Summary of the method: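 Concentration-response qHTS in NIH 3T3 mouse fibroblasts scores caspase-3/7 activation as rising luminescence after 16 hr compound exposure. Signals are scaled between DMSO-only and 100 uM tamoxifen.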

[5] = Cellular Toxicity (caspase-3) Renal Proximal Tubule (AID 667);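 also: cells exposed to compound for 16 hours at 37 °C before detection; 0% = DMSO basal and 100% = 10 µM staurosporine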
Summary of the method: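 Primary rat proximal tubule cells, 1000/well, 5 h plating at 37 °C, then compound 16 h at 37 °C. Caspase-Glo 3/7 reagent, 1 h RT, luminescence. Normalized to DMSO (basal) and 10 uM staurosporine (100%); Hill-fit AC50.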

[6] = MultiTox-Fluor Cytotoxicity Assay - LYMP1-001 - Dead Cells (AID 946);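 also: 0% = DMSO and 100% = tetraoctylammonium bromide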
Summary of the method: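 Seed 2500 LYMP1-001 cells/well, incubate 5 hr at 37 C; add compound, 16 hr at 37 C; add MultiTox-Fluor reagent, 60 min RT; read dead-cell fluorescence Ex/Em=485/520. Normalize to DMSO and 15 uM tetraoctylammonium bromide.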

[7] = Cell Viability - LYMP1-003 - Assay at 40 hr (AID 964); also: % is scaled to controls: 0 for no effect and ±100 for the full control effect; nearly all actives have a fitted effect of over 60% in size
Summary of the method: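 This qHTS cytotoxicity screen treats human lymphoblastoid cells (LYMP1-003) with compounds for 40 hr and quantifies cellular ATP via luciferase luminescence.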

[8] = Cell Viability - LYMP2-009 (AID 968);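 also: 0% = DMSO alone and the full-kill end = tetraoctylammonium bromide at 92 µM; nearly all actives have a fitted effect of over 55% in size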
[9] = Cell Viability - LYMP2-019 (AID 973);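 also: 0% = DMSO alone and full effect = 92 µM tetraoctylammonium bromide; nearly all actives have a fitted effect of over 55% in size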
Summary of the method: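 Cells plated at 2500/well and allowed 5 hr at 37 C before compound addition. After 24 hr incubation, CellTiter-Glo reagent was added, plates sat 30 min at room temperature, and luminescence was recorded.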

[10] = Cell Viability - LYMP2-002 (AID 977);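 also: compound exposure lasted 24 h at 37 °C; plate controls were DMSO only for no effect and 92 µM tetraoctylammonium bromide for full effect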
Summary of the method: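 Cytotoxicity is scored as concentration-dependent loss of cellular ATP in a human lymphoblastoid line after 24 hr compound treatment at 37 C. AC50 is obtained by modelling concentration-response data with the Hill equation.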

[11] = Cell Viability - LYMP2-006 (AID 978); also: % is scaled to controls: 0 for no effect and ±100 for the full control effect; nearly all actives have a fitted effect of over 60% in size
Summary of the method: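 Human lymphoblastoid cells, 2500 per well, were preincubated 5 hr at 37 C, then exposed to compounds for 24 hr at 37 C in complete medium. Viability was read as intracellular ATP by CellTiter-Glo luminescence; AC50 from Hill-equation fits of qHTS concentration-response data.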

[12] = Cell Viability - LYMP2-010 (AID 981); also: % is scaled to controls: 0 for no effect and ±100 for the full control effect; nearly all actives have a fitted effect of over 55% in size
Summary of the method: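 Acute toxicity is scored as a concentration-dependent loss of cellular ATP in human lymphoblastoid cells after 24 hr compound exposure in complete medium. Tetraoctylammonium bromide is the positive control.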

[13] = Cell Viability - LYMP2-022 (AID 987);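 also: 0% = DMSO alone and full effect = tetraoctylammonium bromide at 92 µM; nearly all actives have a fitted effect of over 55% in size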
Summary of the method: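 Acute toxicity in a human lymphoblastoid line is scored as decreased intracellular ATP after 24 hr compound treatment at 37 C. ATP is measured by CellTiter-Glo luminescence; curves are fitted with the Hill equation to give AC50.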

[14] = qHTS assay for environmental chemicals that activate the Aryl hydrocarbon Receptor (AhR) signaling pathway (AID 651777); conditions: 1A2-DRE human hepatoma cells, luciferase, 24 h; activation: stronger effect = higher value; also: % of control where 0% means no effect; nearly all actives have a fitted effect of over 15% in size
Summary of the method: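 Following a 24 hr incubation with test chemicals at 37 C and 5% CO2, 1A2-DRE human hepatoma cells received One-Glo reagent; after 30 min at room temperature, luciferase output reflected CYP1A2 induction via AhR.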

[15] = biological target: Peroxisome proliferator-activated receptor alpha (Homo sapiens) (UniProt Q07869); experiment: qHTS assay for small molecule agonists of the peroxisome proliferator-activated receptor alpha (PPARalpha) signaling pathway (AID 651778); conditions: PathHunter PPARalpha complementation, chemiluminescence, 6 h; stronger effect = higher value; also: % of control where 0% means no effect
Summary of the method: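 Chemiluminescence from complemented enzyme reported PPARalpha activation in cells after 6 hr of compound treatment at 37 C. The detection reagent was incubated for 60 min at room temperature, and compounds were scored as agonists.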

[16] = qHTS assay for cell viability of the p53RE-bla HCT-116 cell line (AID 743292)
Summary of the method: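 After plating at 4,000 cells per well and a 5 h rest at 37 C, HCT-116 cells carrying p53RE-bla received test chemicals in DMSO. Sixteen hours later at 37 C, CellTiter-Glo was added and luminescence recorded following 30 min at room temperature.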

[17] = Cell Viability - LYMP1-003 - Assay at 24 hr (AID 963);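 also: plate controls were DMSO only for no effect and tetraoctylammonium bromide positive control for full effect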
Summary of the method: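 Acute toxicity in LYMP1-003 lymphoblastoid cells: 24 hr compound treatment at 37 C, ATP measured with CellTiter-Glo after 30 min at room temperature. AC50 derived by fitting the Hill equation to qHTS titrations.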

[18] = Cell Viability - LYMP2-011 (AID 969);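 also: 0% = DMSO only and full inhibition = 92 µM tetraoctylammonium bromide; nearly all actives have a fitted effect of over 60% in size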
Summary of the method: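 Acute toxicity is scored as a concentration-dependent drop in intracellular ATP of a human lymphoblastoid line after 24 hr treatment. Values are AC50s modeled with the Hill equation.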

[19] = Cell Viability - LYMP2-020 (AID 986)
Summary of the method: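 Acute cytotoxicity in a human lymphoblastoid line is scored as a concentration-dependent fall in cellular ATP after 24 hr at 37 C in complete medium. The positive control is tetraoctylammonium bromide, and potency is given as Hill-fit AC50.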

[20] = Cell Viability - LYMP2-014 (AID 983);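 also: plate controls were DMSO only for no effect and 92 µM tetraoctylammonium bromide for full effect; nearly all actives have a fitted effect of over 50% in size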
Summary of the method: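 Decrease in intracellular ATP after 24 hr treatment at 37 C, measured by luciferase luminescence, indicated cytotoxicity. Concentration-response data were fitted with the standard Hill equation to give AC50.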

Chain of Peroxisome proliferator-activated receptor alpha (Homo sapiens) (Q07869 whole entry, looked up): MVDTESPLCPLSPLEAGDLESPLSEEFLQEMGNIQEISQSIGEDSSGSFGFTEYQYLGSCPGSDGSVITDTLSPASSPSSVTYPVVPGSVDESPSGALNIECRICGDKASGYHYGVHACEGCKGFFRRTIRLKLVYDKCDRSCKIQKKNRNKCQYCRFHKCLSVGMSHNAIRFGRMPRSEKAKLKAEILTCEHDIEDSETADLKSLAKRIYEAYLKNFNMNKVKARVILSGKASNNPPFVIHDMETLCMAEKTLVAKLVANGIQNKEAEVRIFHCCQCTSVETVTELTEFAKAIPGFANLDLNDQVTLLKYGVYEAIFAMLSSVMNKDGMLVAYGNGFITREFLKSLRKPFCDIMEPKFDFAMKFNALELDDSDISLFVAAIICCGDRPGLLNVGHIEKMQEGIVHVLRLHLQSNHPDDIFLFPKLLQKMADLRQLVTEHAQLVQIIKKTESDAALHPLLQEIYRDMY

CC(=O)NNc1ccccc1
inactive: Potency [1] | outcome [2] | caspase-3 activation [3] 1.53% | Potency [4] | outcome [5] | outcome [6] | Potency [7] | Potency [8] | Potency [9] | Potency [10] | Potency [11] | Potency [12] | Potency [13] | activation [14] 2.76% | max response [15] -1.86% | Potency [16]

ClCc1ccccc1
inactive: Potency [1] | outcome [2] | caspase-3 activation [3] 0.582% | Potency [4] | outcome [5] | outcome [6] | outcome [17] | Potency [7] | Potency [8] | Potency [18] | Potency [9] | Potency [10] | Potency [11] | Potency [12] | Potency [19] | Potency [13] | Potency [16]

ClC(Cl)c1ccccc1
inactive: Potency [1] | outcome [2] | caspase-3 activation [3] 2.34% | outcome [5] | outcome [6] | outcome [17] | Potency [8] | Potency [18] | Potency [10] | Potency [11] | Potency [19] | Potency [13] | activation [14] -2.06% | max response [15] -0.698%

Cc1ccc(N)cc1Cl
inactive: Potency [1] | outcome [2] | caspase-3 activation [3] 1.16% | outcome [5] | outcome [6] | outcome [17] | Potency [7] | Potency [8] | Potency [18] | Potency [9] | Potency [10] | Potency [11] | Potency [12] | Potency [20] | Potency [19] | Potency [13] | max response [15] 3.75% | Potency [16]

Clc1ccccc1
inactive: Potency [1] | outcome [2] | caspase-3 activation [3] 1.44% | Potency [4] | outcome [5] | outcome [6] | outcome [17] | Potency [7] | Potency [8] | Potency [18] | Potency [9] | Potency [10] | Potency [11] | Potency [12] | Potency [20] | Potency [19] | Potency [13] | activation [14] -0.0364% | max response [15] -0.13% | Potency [16]

CC(C)CC(C)N (stereo not drawn)
inactive: Potency [1] | outcome [2] | outcome [5] | outcome [6] | Potency [7] | Potency [8] | Potency [18] | Potency [9] | Potency [10] | Potency [11] | Potency [12] | Potency [20] | Potency [19] | activation [14] 0.111% | max response [15] 1.79%

CCCCCc1cc(O)cc(O)c1
inactive: Potency [1] | outcome [2] | caspase-3 activation [3] 1.33% | outcome [5] | outcome [6] | Potency [7] | Potency [8] | Potency [18] | Potency [9] | Potency [11] | Potency [12] | Potency [20] | Potency [13] | activation [14] 9.87% | max response [15] -5.69% | Potency [16]

Cc1ccc([N+](=O)[O-])cc1
inactive: Potency [1] | outcome [2] | Potency [4] | outcome [5] | outcome [6] | outcome [17] | Potency [7] | Potency [8] | Potency [18] | Potency [9] | Potency [12] | Potency [20] | Potency [19] | Potency [13] | activation [14] -0.408% | max response [15] -0.114% | Potency [16]

— PubChem BioAssay (NCATS)
